In all, about 400,000 compounds went through this assay and about 13,000 (3.2%) were called active. Entries that show only a call come without a potency. Not shown: some 18% with an inconclusive outcome. This is one part of a sample in which actives are shown more often than they occur. Calls come from the whole dose curve; as a rule, active = well fitted cell-killing curve with a large enough effect; inconclusive = small, poorly fitted or top-dose-only effect, or effect the other way; inactive = flat fitted curve, though single readings scatter.
test: qHTS assay for MDR1-selective chemotherapeutics: Primary screen using the drug-selected MDR subline cells KB-V1; conditions: KB-V1 MDR cells viability, CellTiter-Glo, 72 h; series mostly up to 46.1 µM; note: nearly all actives have a fitted effect of over 60% in size
Summary of the method: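 KB-V1 MDR subline cells in DMEM (phenol-red free, 10% FBS) exposed to compounds in qHTS concentration series for 72 h at 37 degrees C. Viability read by CellTiter-Glo luminescence; concentration-effect curves fitted after normalization and correction.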
Potency is the fitted concentration of half-maximal effect.

Structure (SMILES) | Potency
CC(=O)Nc1ccc2nc(NC(=O)CS(=O)(=O)c3ccc(F)cc3)sc2c1 | inactive
CC1(C)Cc2cccc(OCC(=O)N3CCN(c4ccc([N+](=O)[O-])cc4)CC3)c2O1 | 2.59 µM (active)
N#Cc1cnn2cc(CCN3CCOCC3)c(-c3ccc(F)cc3)nc12 | inactive
COc1ccc(Nc2cc(C(=O)NCCCN(C)c3ccccc3)c3ccccc3n2)c(OC)c1 | inactive
CC(=O)Nc1ccc(NC(=O)[C@@H](NC(=O)c2cccc(C)c2)C(C)C)cc1 | inactive
O=C(NC1CCCCC1)c1cc(C2CC2)on1 | inactive
COc1ccc(S(=O)(=O)NC(=O)C2(C)CCN2C(=O)c2ccccc2CCc2ccccc2)cc1 (stereo not given) | inactive
Cc1nccn1-c1ccc(NC(=O)[C@H]2O[C@@H](n3ccc(=O)[nH]c3=O)[C@H](O)[C@@H]2O)cc1 | inactive
CC(Oc1ccc2ccccc2c1)C(=O)NNC(=S)NC(=O)c1ccco1 (stereo not given) | 3.66 µM (active)
COc1ccc(Br)cc1C(=O)NC(=S)Nc1cc(-c2nc3ccccc3[nH]2)ccc1C | inactive
CC(=O)NN=C(C)c1ccc(NC(=O)C2CC2)cc1 | inactive
Cc1nn(CC(=O)NCc2ccccn2)c(C)c1[N+](=O)[O-] | inactive
CCN(CC)CCN(C)C(c1ccnc2ccccc12)c1nnnn1-c1ccc2c(c1)OCCO2 (stereo not given) | inactive
CCOC(=O)C1CCN(Cc2nnc(-c3cccc(Br)c3)o2)CC1 | inactive
CCOC(=O)C1=CCC(c2ccc(F)cc2)N(S(=O)(=O)c2ccc(C)cc2)C1 (stereo not given) | inactive
O=C(NCc1ccco1)c1cccc(-c2ccc3nncn3c2)c1 | inactive
CC1(C)Cc2c(C#N)c(SCc3nc4ccccc4[nH]3)nc(N3CCOCC3)c2CO1 | 9.2 µM (active)
CC1(C)Cc2cccc(OCC(=O)NCc3ccccc3)c2O1 | inactive
CC(=O)N1C[C@@H](CO)[C@@H](N(C)C(=O)c2ccco2)C[C@H]1c1ccccc1 | inactive
O=C1OCC2=C1C(c1ccc(Cl)cc1)c1cc3c(cc1O2)OCO3 (stereo not given) | 23.1 µM (active)
COc1ccc(-c2ccc(CN3C(C(C)C)C(=O)N(Cc4cn(CC5CCCCC5)nn4)CCS3(=O)=O)cc2)cn1 (stereo not given) | inactive
CSc1nc(N(C)NC(=O)c2cccc(C)c2)c2ccccc2n1 | 0.206 µM (active)
Cc1ccc(S(=O)(=O)N2CCOCC2)cc1NC(=O)c1ccncc1 | inactive
CC(=O)c1ccc(-c2cnc3c(NC=O)cc(-c4cccc(NS(C)(=O)=O)c4)cn23)cc1 | inactive
CCc1nc2ccc(C(=O)N(C)Cc3ccco3)cn2c1N(C)C(=O)Cc1ccccc1 | inactive

Structure (SMILES) | Potency
O=C(NCCc1csc(-c2ccccc2)n1)c1ccccc1F | 20.6 µM (active)
CC1(Cc2ccccc2C#N)C(=O)Nc2ccc(-c3ccc4[nH]ccc4c3)cc21 (stereo not given) | 6.51 µM (active)
COc1cc(C)c(C)cc1S(=O)(=O)N1CCCc2ccccc21 | inactive
C=CCn1c(=O)c(C(=O)NCc2ccc3c(c2)OCO3)c(O)c2ccccc21 | inactive
CN1CCN(C(=O)CCc2nc(-c3ccc(Cl)cc3)no2)CC1 | inactive
Cc1ccccc1-c1nc(SCC(=O)N(C)c2ccccc2)c2c(=O)n(C)c(=O)n(C)c2n1 | inactive
Cn1c(=O)n(C)c2cc(/C=N/NC(=O)c3cccc(Br)c3)ccc21 | inactive
CSCCC(c1nnnn1Cc1ccccc1)N1CCN(C/C=C/c2ccccc2)CC1 (stereo not given) | inactive
COc1ccc(C(CNCC(=O)Nc2ccccc2F)N(C)C)cc1 (stereo not given) | inactive
O=C(Nc1ccccn1)c1sc2ccc([N+](=O)[O-])cc2c1Cl | inactive
NC(=O)Nc1ccc(/C=C/c2ccnc3ccccc23)cc1 | inactive
O=C(NCCc1ccccc1)C1CCN(S(=O)(=O)c2ccc(Br)s2)CC1 | 2.06 µM (active)
Cc1cc(NC(=O)CSc2nnc(-c3ccco3)n2N)no1 | inactive
CN1CCN(c2oc(-c3ccc(COc4ccc(Cl)cc4)o3)nc2C#N)CC1 | inactive
COc1ccc(NC(=O)c2ccc3nc(CCc4ccccc4)oc3c2)c(OC)c1 | inactive
CC1(C(=O)NCc2ccc3c(c2)OCO3)CCN1CCc1ccccc1 (stereo not given) | inactive
Cc1ccc(-c2nn(CCC(=O)Nc3ccc(OC(F)(F)F)cc3)c(=O)c3ccccc23)cc1 | inactive
CCS(=O)(=O)N1Cc2ccccc2CC1C(=O)Nc1ccc(OC)cc1OC (stereo not given) | inactive
CN(C)c1ccc(C=Nc2ccc(/C=C/c3ccnc4ccccc34)cc2)cc1 | inactive
CC(=O)NC(c1ccccc1)c1nc(-c2ccccc2C)cs1 (stereo not given) | inactive
COc1ccc(C(O)c2nc(-c3ccc(OC)nc3)cs2)cc1 (stereo not given) | inactive
COc1ccc(C(=O)NCC2CCCO2)cc1S(=O)(=O)NCc1ccc(Cl)cc1 (stereo not given) | inactive
O=C(Nc1ccc(NC(=O)c2cccs2)cc1)c1ccc2ccccc2c1 | inactive
CN(C)c1ccnc2sc(C(=O)c3ccccc3)c(N)c12 | inactive
COc1ccc(N2C(=O)CSC23C(=O)N(Cc2cccc(F)c2)c2ccccc23)cc1Cl (stereo not given) | 16.4 µM (active)

Structure (SMILES) | Potency
CC(C)Nc1ncnc2c1ncn2[C@H]1CN(Cc2ccncc2)C[C@@H](CO)O1 | inactive
CCCN(CC(=O)NC(=O)NC1CCCCC1)CC(=O)Nc1cc(Cl)ccc1Cl | 4.11 µM (active)
CC(=O)NCCn1c(SCC(=O)Nc2ccc(C)cc2)nc2ccccc2c1=O | inactive
c1ccc(CCc2nc(-c3ccncc3)no2)cc1 | inactive
Cc1c(C(=O)Nc2ccccn2)oc2ccc(Br)cc12 | 11.6 µM (active)
O=C(OCc1cc(=O)n2nc(C3CC3)sc2n1)c1ccccc1Cl | inactive
CC(C)NC(=O)N1Cc2cc(C(=O)NCC(F)(F)F)nc(-c3cccc(-c4cc5ccccc5o4)c3)c2[C@@H]1CCO | inactive
Cc1nn(-c2ccccn2)c2c1C(c1ccncc1)C1=C(CC(C)(C)CC1=O)N2 (stereo not given) | inactive
CCOC(=O)C1C(=O)C=C(c2ccc(OC)cc2)CC1c1ccco1 (stereo not given) | 11.6 µM (active)
CCCCn1nnnc1C(c1cccc(OC)c1OC)N1CCN(C/C=C/c2ccccc2)CC1 (stereo not given) | inactive
Cc1cc(C(=O)NNC(=S)NC(C)c2ccccc2)cs1 (stereo not given) | 14.6 µM (active)
Cc1ccc(C(=O)Nc2c(-c3ccccc3)[nH][nH]c2=O)cc1 | inactive
C[C@H]1CN([C@@H](C)CO)C(=O)CCCn2cc(nn2)CO[C@@H]1CN(C)C(=O)Nc1ccccc1 | inactive
COc1cc(-c2nnc(NC(=O)CS(=O)(=O)c3ccc(Cl)cc3)o2)cc(OC)c1OC | inactive
COc1ccc(CCNC(=O)COC(=O)Cc2ccccc2F)cc1 | inactive
CC1Cc2ccccc2N1C(=O)Cn1cnc2ccccc2c1=O (stereo not given) | inactive
O=C1OCCC1=COCCCCOC=C1CCOC1=O | inactive
COc1ccc(NCc2nnc(SCc3ccccc3)n2-c2ccc(OC)cc2)cc1 | 8.2 µM (active)
COc1ccc(NC(=O)CN(C)C(=O)c2cc(C3CC3)nn2-c2ccccc2)cc1 | inactive
CCC(=O)N1CCC(C)(C(=O)Nc2cc(OC)c(OC)c(OC)c2)C1 (stereo not given) | inactive
O=C(CC1CCCCC1)NCc1ccccc1 | inactive
CSCCC(NC(=O)COc1ccccc1)C(=O)N(C)CC(=O)Nc1ccc(C)cc1 (stereo not given) | 16.4 µM (active)
CCSc1nnc(-c2cc3c(s2)-c2ccccc2CC3)o1 | inactive
N#Cc1ccc[n+](CC(=O)c2ccc(O)c(O)c2)c1 | inactive
CN(Cc1c(F)cccc1Cl)C(=O)COC(=O)Cn1cnc2ccccc2c1=O | inactive

Structure (SMILES) | Potency
O=C(CSc1nc2ccccc2c(=O)n1-c1ccc(F)cc1)NC1CC1 | inactive
CCc1ccc(NC(=O)Cn2nc(C)c([N+](=O)[O-])c2C)cc1 | inactive
C=CCOC(=O)c1ccccc1C(=O)OCC=C | inactive
CC(C)(O)C#Cc1ccc(CNC[C@H]2O[C@@H](n3cnc4c(=O)[nH]c(N)nc43)[C@H](O)[C@@H]2O)s1 | inactive
S=c1[nH]nc(-c2cc(-c3ccccc3)n[nH]2)n1/N=C/c1c2ccccc2cc2ccccc12 | inactive
CCC(C(=O)NC(C)(C)C)n1c(-c2ccccc2)nc2ccccc21 (stereo not given) | inactive
CC1(C)SC2c3ccccc3C(=O)N2[C@@H]1C(=O)NCc1ccco1 (stereo not given in full) | inactive
COc1ccc(NC(=O)CSc2nnnn2-c2cccc(OC)c2)cc1 | inactive
O=C(Nc1ccc2c(c1)CCC2)c1cccc(S(=O)(=O)N2CCN(c3ccc(F)cc3)CC2)c1 | inactive
Cc1cc(Cl)ccc1OCCCC(=O)Nc1cccc(-n2cnnn2)c1 | inactive
O=C(c1cnn(-c2ccc(F)cc2)c1-n1cccc1)N1CCN(c2ccc(F)cc2)CC1 | 23.1 µM (active)
C=C1C(=O)[C@]23C[C@H]1CCC2[C@@]1(C)C(C[C@@H]3O)[C@](C)(C(=O)O)CC[C@@H]1O (stereo not given in full) | inactive
CNC(=O)c1sc(NCc2ccccc2OC)nc1C | inactive
CCOC(=O)c1c(NC(=O)CSc2cn(CC)c3ccccc23)sc2c1CCC2 | inactive
CCc1ccc(N(CC(=O)Nc2sc3c(c2C(=O)OC)CCCC3)S(C)(=O)=O)cc1 | 9.2 µM (active)
CCCCn1nnnc1C1(C)CCC(=O)N1Cc1ccc(OC)c(OC)c1 (stereo not given) | inactive
CCCN(CCC)C(=S)Nc1cc(C(=O)OC)ccc1C(=O)OC | 20.6 µM (active)
N#CNC1=NCN(CCc2ccccc2)CN1 | inactive
CCc1c(C)nc(N2CCN(Cc3ccccc3)CC2)[nH]c1=O | inactive
C(=C\c1ccccc1)/CSc1nnc(-c2cccnc2)n1Cc1ccco1 | inactive
COc1ccc(C(=O)OCC(=O)Nc2cc(C)on2)cc1F | inactive
CC1CCN(C(=O)c2ccc(CSc3ccc(Cl)cc3)cc2)CC1 | 18.4 µM (active)
CC[C@H]1CN2CCc3cc(OC)c(OC)cc3[C@@H]2C[C@@H]1C[C@H]1NCCc2cc(OC)c(OC)cc21 | 5.17 µM (active)
O=C(CSc1ccc(Cl)cc1)NC1CC1 | inactive
CCOc1cc(/C=N/NC(=O)c2c(C)nc3ccc(Cl)cn23)ccc1O | inactive

— PubChem BioAssay AID1347076 (National Center for Advancing Translational Sciences (NCATS), 2019)
